# Screens (PubChem)
# Hits are enriched below; roughly 2.9% of the tested compounds scored in any of these assays.
# FID counter = compounds displacing fluorescent DNA intercalator, primary screen, artefact control for HCV NS3 helicase inhibitor project, biochemical, FID fluorescence; inhibition, % at 7.9 µM; 290,000 tested, 0.17% active; DNA fluorescent intercalator displacement; in the data active = inhibition above about 37%;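 note: 0% = vehicle and 100% = reference compound; higher means more ethidium bromide displaced from hairpin DNA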
# dFosB act = activators of delta FosB homodimer, primary screen, biochemical, fluorescence polarization, TAMRA-CDK5 oligo, single point; purified delta FosB; percent of positive-control signal above neutral wells; activation, % at 25 µM; 340,000 tested, 0.99% active; AID 493131, 2011;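 active = mean activation above about 17%, with every replicate also reaching it, limit read from the data, passing the limit was not always enough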
# Target sequence (P13346 whole entry, looked up): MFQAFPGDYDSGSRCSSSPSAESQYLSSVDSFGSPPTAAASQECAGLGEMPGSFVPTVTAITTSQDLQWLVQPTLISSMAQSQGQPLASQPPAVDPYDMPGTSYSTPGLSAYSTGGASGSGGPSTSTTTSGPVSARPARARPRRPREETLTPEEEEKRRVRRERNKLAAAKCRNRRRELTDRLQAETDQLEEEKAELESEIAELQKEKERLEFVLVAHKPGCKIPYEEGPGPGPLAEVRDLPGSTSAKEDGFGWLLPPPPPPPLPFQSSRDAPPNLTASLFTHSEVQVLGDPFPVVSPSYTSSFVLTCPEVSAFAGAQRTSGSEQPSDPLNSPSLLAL
# MEKK2mut PB1 HTS = MEK5 binding signal on mutant MEKK2 PB1, primary screen, biochemical, multiplex bead flow cytometry, Alexa488-MEK5 | Alexa488-MEK5 binding to MEKK2 mutant | percent response, % at 10 µM | 290,000 tested, 0.35% active | AID 1530, 2009; in the data active = percent response above about 24%, passing the limit was not always enough
# MEKK3 PB1 HTS = modulators of MEKK3-MEK5 PB1 binding, primary screen, biochemical, wildtype MEKK3, multiplex bead flow cytometry, Alexa488-MEK5; Mitogen-activated protein kinase kinase kinase 3 (Homo sapiens), Q99759; bead-based flow cytometry, Alexa488-MEK5 binding to MEKK3; actives lie on both sides; 0 = blocked by unlabeled MEK5, 100 = vehicle; binding response (% of control), % at 10 µM; 290,000 tested, 1.4% active;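 active = binding response more than 3 SD above or below the average of its plate-row segment, actives on both sides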;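 note: Alexa488 bead fluorescence after subtracting the streptavidin-only scavenger bead signal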
# MEKK2 WT-MEK5 = modulators of MEK5 binding to wildtype MEKK2, primary screen, biochemical, multiplex bead flow cytometry, Alexa488-MEK5 | 290,000 tested, 1.1% active | binding response (% of control), % at 10 µM | Mitogen-activated protein kinase kinase kinase 2 (Homo sapiens), Q9Y2U5 | Alexa488-MEK5 binding to MEKK2 WT; actives lie on both sides | AID 1531, 2009; in the data active = binding response below about 67% or above about 130%
# MEKK2wt confirm = modulators of MEK5 binding to wildtype MEKK2, confirmation, biochemical, single concentration, multiplex bead flow cytometry; shares compounds with MEKK3 PB1 HTS; Alexa488-MEK5 binding to MEKK2 WT; actives lie on both sides; binding response (% of control), % at 10 µM; 5,900 tested, 2.4% active; AID 1892, 2009; in the data active = binding response below about 16% or above about 210%; inactive = in between
# MEKK2mut-MEK5 = mutant MEKK2 PB1-MEK5 binding signal retest – biochemical, single concentration, multiplex bead flow cytometry, confirmation. Alexa488-MEK5 binding to MEKK2 mutant. percent response, % at 10 µM. shares compounds with MEKK3 PB1 HTS. AID 1893, 2009. 5,900 tested, 2% active; in the data active = percent response mostly above about 71%, no sharp cut-off; inactive = mostly below about 38%;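 note: higher means compound restores mutant binding toward wildtype level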
# MEKK3 confirm = MEKK3 wild-type PB1 binding to MEK5, inhibitors, confirmation, biochemical, bead multiplex flow cytometry, single concentration, wildtype; 5,900 tested, 1.8% active; Alexa488-MEK5 binding to MEKK3; active compounds read low; shares compounds with MEKK3 PB1 HTS; binding response (% of control), % at 10 µM;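 active = binding response below 72% of control, or above a set upper limit, though filed actives all read lower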;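 note: 100% = DMSO only wells and 0% = binding blocked by excess unlabeled MEK5; lower values mean stronger disruption of MEK5 binding to MEKK3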
# Starred values were filed as active, the others as inactive; / = not tested or not shown; [ ] = remark or other dose.
SMILES,FID counter,dFosB act,MEKK2mut PB1 HTS,MEKK3 PB1 HTS,MEKK2 WT-MEK5,MEKK2wt confirm,MEKK2mut-MEK5,MEKK3 confirm
COc1ccc(C(=O)Oc2ccc(C(=S)N3CCOCC3)cc2)cc1,-3,-4,-12,99,84,/,/,/
CSc1ccc(CN(C)C(=O)c2cc(=O)[nH]c3ccccc23)cc1,-26,-1,10,101,104,/,/,/
CC(C)C(NS(=O)(=O)c1c(Cl)cccc1Cl)C(=O)OCC(=O)c1c[nH]c2ccccc12 (configuration not stated),-5,-1,76*,77,-2.0*,105,9,102
O=Cc1cc(Cl)ccc1OCCN1CCC(Cc2ccccc2)CC1,22,0,10,110,140*,132,22,109
CSc1ccc(NC(=O)N2CC=C(n3c(=O)[nH]c4ccccc43)CC2)cc1,-28,-7,-2,93,92,/,/,/
COc1cc2c3nnc(-c4ccc(F)cc4)c-3cn(Cc3cccc(F)c3)c2cc1OC,5,38*,-3,39*[inhibitor],53,88,-8,73
COc1ccc(C(=O)Nc2ccc(Oc3ncnc4sc(-c5ccccc5)cc34)cc2)cc1OC,-1,-7,2,107,109,/,/,/
O=C(Cc1ccc(Cl)cc1)c1c[nH]c(C(=O)NCCCn2ccnc2)c1,15,-6,-41,93,100,/,/,/
CCCn1c(=NC(=O)c2ccco2)c(C(=O)OCC)cc2c(=O)n3ccccc3nc21,-2,-10,-26,2.0*[inhibitor],-2.0*[inhibitor],93,-14,93
Cc1ccc(C(=O)Nc2ncc3c(Cl)cccc3n2)cc1,-2,-19,25*,109,109,104,2,105
O=C(NCCN1CCCCCC1)C1CCN(S(=O)(=O)N2CCOCC2)CC1,9,-7,39*,107,131,139,27,112
COC(=O)[C@@H](NCc1ccc(OC)c(B(O)O)c1)C(C)C,/,2,/,/,/,/,/,/
Cc1ccccc1C(=O)N(Cc1nc2ccccc2c(=O)[nH]1)C1CCCC1,-35,-10,0,128*,113,99,0,102
COc1ccc(/C=C/C(=O)N2CCN(C)CC2)cc1OC,3,9,-7,102,99,/,/,/
CCN1CCN(C(c2ccc(OC)cc2)c2nnnn2Cc2ccc3c(c2)OCO3)CC1 (configuration not stated),10,3,7,144*,132,100,1,101
Cc1nc2ccccc2c(=O)n1/N=C/C=C/c1ccccc1,-6,-1,0,102,97,/,/,/
CCOC(=O)/C(C#N)=C/c1cc2cc(C)c(C)cc2nc1Cl,1,-5,0,101,97,/,/,/
O=C(Nc1ccc(N2CCOCC2)cc1)c1ccccc1SCC(=O)N1CCCC1,-9,-2,-11,93,83,/,/,/
COc1cccc2c(N/N=C/c3ccc(O)c(O)c3)cc(C)nc12,-8,2,2,103,105,/,/,/
COc1ccc(OC2OC3COC(C)(C)OC3C(O)C2NC(C)=O)cc1 (configuration not stated),-3,3,24*,115,101,101,-1,100
COc1cccc(CNc2cc(C)ccn2)c1O,-1,1,27*,100,100,97,-10,98
O=C(NCc1csc2ccc(Cl)cc12)Nc1ccccc1,-5,13,3,95,99,/,/,/
COc1cccc(C(=O)NCCNC(=O)c2ccco2)c1,-1,0,-3,100,98,/,/,/
